# Most compounds without a hit are left out; they make up all but 2.2% or so of the library.
# TrxR1 substrate – qHTS Assay for Substrates of Mammalian Selenoprotein Thioredoxin Reductase 1 (TrxR1): qHTS; Thioredoxin reductase 1, cytoplasmic (Rattus norvegicus), O89049; 0.01% of 390,000 active; Potency, µM (top dose mostly 114 µM), for inactives: at the top dose activity change, negative = substrate turnover; purified TrxR1 substrate turnover, NADPH consumption readout; also: potency is read from the fitted curve at half-maximal effect; % is scaled to controls: 0 for no effect and ±100 for the full control effect; nearly all actives have a fitted effect of over 50% in size
# Target sequence (O89049 whole entry, looked up): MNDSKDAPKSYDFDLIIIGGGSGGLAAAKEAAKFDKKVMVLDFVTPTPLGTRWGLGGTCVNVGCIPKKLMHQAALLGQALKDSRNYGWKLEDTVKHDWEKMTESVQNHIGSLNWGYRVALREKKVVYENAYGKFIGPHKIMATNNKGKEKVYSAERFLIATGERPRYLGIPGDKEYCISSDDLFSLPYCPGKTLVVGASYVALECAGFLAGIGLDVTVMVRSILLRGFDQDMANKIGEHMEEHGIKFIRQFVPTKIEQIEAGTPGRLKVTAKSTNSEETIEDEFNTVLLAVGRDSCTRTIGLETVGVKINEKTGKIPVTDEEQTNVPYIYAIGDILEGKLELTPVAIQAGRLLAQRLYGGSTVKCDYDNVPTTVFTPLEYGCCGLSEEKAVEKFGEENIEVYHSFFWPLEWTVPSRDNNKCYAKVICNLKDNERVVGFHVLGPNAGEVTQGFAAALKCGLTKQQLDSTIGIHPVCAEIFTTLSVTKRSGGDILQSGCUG
#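 Rat TrxR1, dispensed at 90 nM, was prereduced with 400 uM NADPH (final) for 5 min at ~22 deg C, then incubated with compound 15 min before 400 uM selenite. A first-read NADPH fluorescence drop versus no-compound background flagged substrates.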
# rTrxR1 inhibitor – qHTS Assay for Inhibitors of Mammalian Selenoprotein Thioredoxin Reductase 1 (TrxR1): qHTS; recombinant rTrxR1, NADPH fluorescence consumption, selenite substrate; Thioredoxin reductase 1, cytoplasmic (Rattus norvegicus), O89049; 1% of 390,000 active; Potency, µM (doses to about 114 µM), without a hit: at the highest dose activity change, negative = inhibition, usual class: inhibitors; also: potency is read from the fitted curve at half-maximal effect; % is scaled to controls: 0 for no effect and ±100 for the full control effect; nearly all actives have a fitted effect of over 65% in size
#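 Rat TrxR1 (90 nM in the dispensed reagent) was pre-reduced with 400 uM NADPH for 5 min at room temperature, then incubated with compound for 15 min. After 400 uM selenite was added, NADPH fluorescence (Ex 340/Em 450 nm) was followed for 8 min.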
# mIDH1 inhibitor – qHTS for Inhibitors of mutant isocitrate dehydrogenase 1 (IDH1): qHTS. Isocitrate dehydrogenase [NADP] cytoplasmic (Homo sapiens), O75874. IDH1-R132H enzyme, NADPH consumption, diaphorase/resazurin fluorescence. Potency, µM (highest dose often 76.6 µM), inactives show at the top dose activity change, negative = inhibition, hits mostly inhibitors. 0.093% of 390,000 active. AID 602179, 2012; also: potency is read from the fitted curve at half-maximal effect; % is scaled to controls: 0 for no effect and ±100 for the full control effect; nearly all actives have a fitted effect of over 65% in size
#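 IDH1-R132H (0.5 ug/mL) preincubated 30 min with compound, then NADPH (0.016 mM) and alpha-KG (2 mM) added; 80 min at RT, pH 7.5. Remaining NADPH coupled via diaphorase/resazurin to fluorescence (540/590 nm); concentration-response curves normalized to no-enzyme control.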
# Giardia kill – Small Molecules that selectively kill Giardia lamblia: qHTS; Giardia lamblia trophozoite viability; activity change, % at 7.66 µM, hits read low; 0.15% of 340,000 active; in the data active = activity change below about -80%; inconclusive = between about -30% and that limit;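 also: parasites exposed to compound for two days anaerobically before the ATP read; % is scaled to controls: 0 for no effect and ±100 for the full control effect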
#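 Viability, read as ATP luminescence: trophozoites at 100 cells/well, compound added, 48 hrs anaerobic at 37 deg C, then 15-30 min room-temperature development before reading.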
# IL-2 act – qHTS of IL-2 Activators; 0.065% of 360,000 active; IL-2 activation reporter assay, cell-based qHTS; stimulated with anti-CD3/CD4/CD28 beads; in transgenic mouse T cells; activation, % (series mostly up to about 46 µM); in the data active = activation above about 50%; inconclusive = mostly about 30% to 49%; also: 0% is about no effect
#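 Quantitative HTS in unstimulated transgenic mouse T cells, with memory T cells as non-tolerant control and PMA/ionomycin as tolerance-bypass control. Compound pretreatment lasted 60 minutes before 18 h bead stimulation; EGFP/DsRed fluorescence read.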
# BRCA1 expr up – qHTS Assay to Identify Small Molecule Activators of BRCA1 Expression | MCF7-BRCA1-FFLuc reporter, luminescence, 48 h; response scale: scaled: vehicle 0%, 10 µM genistein 100% | Potency, µM (titrated, usually from 46.1 µM), without a hit: at the top dose activation, actives largely listed as activators | 1.1% of 380,000 active | AID 624202, 2012; also: potency is read from the fitted curve at half-maximal effect; nearly all actives have a fitted effect of over 80% in size
#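 MCF7 cells carrying a BRCA1-firefly luciferase reporter (2000 cells/well, phenol-red free MEM) were attached for 2 h at 37 °C, then given compounds for 48 h. Luminescence was read 15 min after luciferase reagent; activity normalized to genistein (10 microM) and DMSO.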
# Numbers without * were called inactive; ? = inconclusive; . = no result given; [ ] = remark or other dose. Unless noted, calls follow the shape of the dose curve; as a rule, active = well fitted curve in the direction sought with a large enough effect; inconclusive = small, poorly fitted or top-dose-only effect, or another doubt; inactive = no such curve, though single readings can be large; an effect the other way counts as inactive or inconclusive.
SMILES,TrxR1 substrate,rTrxR1 inhibitor,mIDH1 inhibitor,Giardia kill,IL-2 act,BRCA1 expr up
Cc1cc(=O)[nH]c2nnc(-c3ccc(Br)cc3)n12,-3%,13%,2%,?,8,4µM*
CC(C)(C)n1ncc2c(=O)n(Cc3ccccc3C(F)(F)F)cnc21,-3%,3%,.,.,.,.
Cc1oc(-c2cccs2)nc1CS(=O)CC(=O)NCCCOC(C)C (stereo not given),1%,13µM*,0%,5,13,3%
CN(C)c1cccc(C(=O)N/N=C/c2ccsc2)c1,-1%[57.1 µM],-8%,5%,-2,-2,10µM*
C/C=C\C=C\C(=O)N1CC2(CC(c3cccc(NC(=O)COc4ccc(Cl)cc4)c3)=NO2)C[C@H]1C(N)=O (stereo not given in full),12%[57.1 µM],25µM*,2%,9,0,0%
Cc1cccc(C=NOCCc2ccccc2)n1,4%,9%,2%,6,-4,10µM*
CCN(C(=O)C(NS(=O)(=O)c1cccc2nsnc12)c1ccccc1)c1ccccc1 (stereo not given),-10%,11%,8%,.,.,.
CC(=O)c1cccc(NC(=S)NC(=O)c2ccc(Br)cc2)c1,5%,-10%,-1%,0,-4,?
Cc1ccc2oc(-c3ccc(C)c(NC(=O)C(C)(C)Oc4ccc(Cl)cc4)c3)nc2c1,32%,40%,-5%,.,.,.
Cc1ccccc1NC(=O)c1ccc(F)c(S(=O)(=O)N2CCN(c3ccccc3F)CC2)c1,-2%[57.1 µM],14%[57.1 µM],10%,.,.,.
COc1ccc2[nH]c3c4c(ccc3c2c1)C(=O)C=CC4=O,-2%,50µM*,-12%,9,-5,-93%
CCN1CCN(C(c2ccccc2)c2c(O)cc(C)n(Cc3ccco3)c2=O)CC1 (stereo not given),-4%[57.1 µM],7.9µM*,0%,.,.,.
Oc1ccc(CN2CCN(Cc3ccccc3)CC2)c2cccnc12,-2%,14µM*,8%,-15,-3,-82%
Cc1ccc(NC(=O)CSc2nnc(-c3ccco3)c(-c3ccco3)n2)cc1,-13%,1µM*,6%,-6,2,-49%
Cc1ccc2c(Cl)c(C(=O)NC3CC3)sc2c1,-9%,2%,-10%,-9,-5,2.8µM*
COc1ccc(OCC(=O)N/N=C2\CCCc3ccccc32)cc1,-5%,-1%,16%,-9,0,14%
Cn1ncc(N=Cc2c(O)ccc3ccccc23)c1C(=O)Nc1cccc(Cl)c1,-4%,7%,0%,6,247*,-13%
COc1cc(Nc2ncc3c(n2)CCN(Cc2cc(F)cc(F)c2)C3)cc(OC)c1,0%[57.1 µM],8%[57.1 µM],.,.,.,.
Cc1ccc(/C=c2\s/c(=C(/C#N)C(=O)N3CCCC3)n(Cc3ccco3)c2=O)s1,-15%,25µM*,-5%,-4,0,-7%
COc1ccc(CNc2ccc([N+](=O)[O-])cn2)cc1,3%,-8%,3%,?,0,10µM*
COc1cccc(C2=N/C(=C\N(C)C)C(=O)O2)c1,0%[57.1 µM],5%[57.1 µM],3%,6,-1,11µM*
O=C(/C=C1\C(=O)Nc2ccccc21)/C=C1\C(=O)Nc2ccccc21,1%,1µM*,-8%,-17,-2,-62%
CCCCOc1ccc(C(=O)CCN2CCOCC2)cc1,3%[57.1 µM],3.5µM*,-19%,-11,0,-113%
Cc1ccc(/C(O)=C2/C(=O)C(=O)N(CCN3CCOCC3)C2c2ccccn2)cc1 (stereo not given),-2%,?,7%,-14,-2,0%
CCS(=O)(=O)c1ncc(Cl)c(C(=O)Nc2c(C(=O)Nc3cccc(C)c3)oc3ccccc23)n1,6%,9%,-19%,.,.,.
SMILES,TrxR1 substrate,rTrxR1 inhibitor,mIDH1 inhibitor,Giardia kill,IL-2 act,BRCA1 expr up
CCCCN(CC)CCNC(=O)c1cc2c(=O)oc3ccc(C)cc3c2s1,23%,8%,-5%,.,.,21%
COc1ccc(C(=O)Nc2ccc(Nc3ccccc3)cc2)cc1Br,5%[57.1 µM],12%[11.4 µM],4%,-28,-1,14%
CCOc1ccccc1CNCc1cccn1-c1nnc(N2CCN(c3ccccc3)CC2)s1,2%,10%,1%,.,.,.
O=C(COC(=O)/C=C/c1ccccc1)Nc1cccnc1Cl,-5%,-1%,0%,-3,2,-11%
c1ccc2c3c([nH]c2c1)CCCC3,1%,8%,.,.,.,2%
C=C1[C@@H](O)[C@H](CC(C)C)N(Cc2ccccc2Br)S1(=O)=O,-3%[57.1 µM],5µM*,17%,?,-1,-9%
OCCNc1ncnc2c1sc1nc(N3CCOCC3)c3c(c12)CCC3,36%,8%[57.1 µM],12%,-1,2,-13%
O=C1C(c2cccc(Br)c2)N(CCc2ccccc2)C(=O)CN1C1CCCCC1 (stereo not given),2%[57.1 µM],15%[57.1 µM],-9%,.,.,.
O=C(COC(=O)c1cc(S(=O)(=O)N2CCOCC2)ccc1F)Nc1cc([N+](=O)[O-])ccc1F,0%,7%,1%,-7,0,2%
Cc1cccc(NC(=O)CSc2nc(-c3ccco3)nc3cc(=O)[nH]n23)c1,-1%[57.1 µM],7%[57.1 µM],-11%,.,.,.
CCc1c(C)c(C#N)c2nc3ccccc3n2c1NC,3%,-4%,2%,-7,1,-22%
O=S(=O)(Nc1c(Br)cc(Br)c2cccnc12)C1CC1,-6%,?,.,25,.,0%
CC1(C)CCc2cc(S(=O)(=O)N3CCN(S(=O)(=O)c4c(F)cccc4F)CC3)ccc2O1,9%[57.1 µM],16%[57.1 µM],.,3,8,7.9µM*
COc1ccc(NC(=O)Cn2c(=O)oc3cc(S(=O)(=O)N4CCC(C)CC4)ccc32)c(OC)c1,-2%,1%,0%,.,.,.
Cc1nn(C)cc1C(=O)NNC(=S)Nc1ccccc1,-3%,-21%[57.1 µM],-3%,-8,-1,16%
O=C(Nc1ccnc(=O)[nH]1)c1sc2ccccc2c1Cl,1%,12%,3%,1,-2,5.6µM*
NC(=O)CCCn1c(C(=O)c2ccc(Cl)cc2)c2ccc([N+](=O)[O-])cc2[n+]1[O-],-4%,-19%,-7%,-87*,-1,-1%
CC(=O)c1ccc(NCCC(=O)c2ccccc2)cc1,-9%,50µM*,1%,2,-2,11µM*
Cc1ccc(CN(C)C(=O)c2cccc(S(=O)(=O)N3CCCC3)c2)o1,15%,40µM*,-4%,9,0,0%
N#CC1(NC(=O)COC(=O)c2ccccc2[N+](=O)[O-])CCCCC1,4%,9%,-1%,5,-2,-8%
COc1ccc(CN2CCc3nc(N4CCN(c5ccc(F)cc5)CC4)ncc3C2)c(OC)c1OC,-7%[57.1 µM],2%[57.1 µM],19%,.,.,.
